Source: PubChem
HT1080 IDH1KD tx = kills HT-1080 cells with IDH1 knockdown; HT-1080 IDH1 knockdown viability, ATP luminescence, 48 h; Potency, µM (highest dose often 46.1 µM), inactives show top-dose activity, negative = toxicity, usual class: cytotoxic; 2% of 360,000 active; AID 686971;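 also: potency is read from the fitted curve at half-maximal effect; 0% = DMSO wells and -100% = cell-free medium wells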
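Cytotoxicity counter-line: IDH1KD HT-1080, 48 h, CellTiter-Glo. Curves classed by r2, magnitude and activity.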
TDP1 cell noCPT = qHTS for Inhibitors of human tyrosyl-DNA phosphodiesterase 1 (TDP1): qHTS in cells in absence of CPT; DT40 Tdp1-/- hTDP1 cells, no CPT, ATP luminescence, 48 h; Potency, µM (top dose mostly 46.2 µM), without a hit: top-dose activity change, negative = growth inhibition, actives largely listed as inhibitors; 15% of 420,000 active; AID 686978, 2013; also: potency is read from the fitted curve at half-maximal effect; nearly all actives have a fitted effect of over 55% in size
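Readout: luminescence from CellTiter-Glo after 30 min in the dark at RT. Cells: DT40 Tdp1-/- with stable hTDP1, 400/well. Exposure: compounds alone, ≥48 hr, 37 °C.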
HT1080-NT tox = kills 2HG-producing HT-1080-NT fibrosarcoma cells; 1.6% of 360,000 active; Potency, µM (doses to about 46.1 µM), for the others: at the highest dose activity, negative = less viability, actives largely listed as cytotoxic; HT-1080-NT fibrosarcoma viability, CellTiter-Glo ATP luminescence, 48 h;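 also: NT is the 2HG producing partner of a matched IDH1 knockdown line; potency is read from the fitted curve at half-maximal effect; 0% = DMSO-treated cells and -100% = media-only wells without cells; nearly all actives have a fitted effect of over 55% in size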
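Fibrosarcoma NT cells, 750 per well in 5% FBS RPMI, were exposed to compound for 48 hours. Viability: CellTiter-Glo luminescence.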
IL1B secr inh = inhibitors of inflammasome signaling (IL-1 beta secretion); THP-1 LPS/ATP IL-1B secretion, AlphaLISA, 16 h; active compounds read low; activity change, % at 57.5 µM; 4.7% of 360,000 active; AID 743279; in the data active = activity change below about -50%; inconclusive = mostly about -30% to -49%
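THP-1 cells pretreated 1 hr with compounds (up to 57.5 uM final), then stimulated with LPS (250 ng/mL final) plus ATP (1.25 mM final); secreted IL-1B measured by AlphaLISA after 16 hr, decreased signal indicating inhibition.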
DT40 TDP1 CPT = DT40-hTDP1 cell growth loss with CPT | chicken DT40 Tdp1-/-;hTDP1 cells + 20 nM CPT, ATP luminescence, 48 h | Potency, µM (top dose mostly 46.2 µM), without a hit: at the top dose activity change, negative = growth inhibition, most hits filed as inhibitors | AID 686979 | 12% of 420,000 active; also: potency is read from the fitted curve at half-maximal effect; nearly all actives have a fitted effect of over 55% in size
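Chicken DT40 Tdp1-/- cells complemented with human TDP1, 400 cells/well, exposed to compounds plus 20 nM camptothecin for at least 48 h at 37 C; viability read as ATP content by CellTiter-Glo luminescence.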
Numbers without * were called inactive; ? = inconclusive; . = no result given. Hits are enriched below; roughly 19% of the tested compounds scored in any of these assays. Unless noted, calls follow the shape of the dose curve; as a rule, active = well fitted curve in the direction sought with a large enough effect; inconclusive = small, poorly fitted or top-dose-only effect, or another doubt; inactive = no such curve, though single readings can be large; an effect the other way counts as inactive or inconclusive. Unless noted, % is scaled to controls: 0 for no effect and ±100 for the full control effect.

SMILES	HT1080 IDH1KD tx	TDP1 cell noCPT	HT1080-NT tox	IL1B secr inh	DT40 TDP1 CPT
Cn1c(SCC(=O)Nc2nccs2)nnc1-c1ccc(S(=O)(=O)N2CCCC2)cc1	12%	-19%	11%	11	-10%
COc1ccccc1Cc1c(C(C)(C)C)nc2c3ccccc3ccn12	13µM*	2.6µM*	?	?	3.3µM*
Cc1ccc(C2N=C(Nc3nc4ccccc4o3)NC3=C2C(=O)CC(C)(C)C3)cc1 (stereo not drawn)	.	4.5µM*	.	.	7.1µM*
CC(=O)NNC(=S)NC(=O)c1ccc(C)cc1	-1%	-8%	3%	7	1%
Cc1cc(N2CCN(C(C(=O)NC3CCCC3)c3ccc(F)cc3)CC2)c2ccccc2n1 (stereo not drawn)	?	?	?	-2	18µM*
Cc1cccc(N2CCN(C(=O)C(Cc3ccccc3)n3cccc3)CC2)c1C (stereo not drawn)	?	16µM*	-14%	22	18µM*
CCN1C(=O)[C@H]2[C@@H](c3ccc(C(F)(F)F)cc3)N[C@]3(CCCN(Cc4ccc(C)cc4)C3=O)[C@H]2C1=O	-5%	16µM*	-9%	-7	13µM*
Cc1ccsc1/C=C/c1ccc2cccc(O)c2n1	11µM*	23µM*	13µM*	-26	?
CCOC(=O)[C@H]1[C@H]2COc3ccc(Br)cc3[C@@H]2N2C(=O)CN(Cc3ccc(Cl)cc3)C(=O)[C@@]12C	-22%	?	-26%	-11	18µM*
CC1=NN(C(=O)Cc2ccccc2)C(O)(c2ccccc2)C1 (stereo not drawn)	-4%	4.1µM*	2%	12	2.9µM*
OCCN1CCN(C2CCC(c3ccc(F)cc3)c3ccc(F)cc32)CC1 (stereo not drawn)	23µM*	8.2µM*	18µM*	-76*	?
CCCCCCc1ccc(N2C[C@H](C)[C@@H](CC(=O)NCc3ccccc3)C2=O)cc1	0%	?	-10%	2	?
COc1ccc(CCNC(=O)c2cc(-c3ccccc3)c(N3CCOCC3)s2)c(OC)c1OC	0%	23µM*	-9%	-21	8.2µM*
COc1cccc(-c2csc(N3CCN(CC(=O)NNC(=O)c4ccc(Br)cc4)CC3)n2)c1	?	16µM*	?	-24	?
Cc1ccc(NC(=O)C(=O)NCC2CCCN2S(=O)(=O)c2cccs2)cc1 (stereo not drawn)	-1%	?	2%	-13	?
COc1ccc(CCNS(=O)(=O)c2cc(-c3onc(C)c3C)ccc2OC)cc1OC	.	?	.	.	-24%
N#C/C(=C\C=C\c1ccccc1)C(=O)NCc1ccco1	?	?	?	-81*	-8%
C=CCNC(=O)c1cc(-c2cccnc2)nc2ccccc12	6%	-7%	6%	12	-3%
O=C(Nc1ccc(Br)cc1)N1CCCCC1	-5%	-22%	5%	-17	-21%
CCOC(=O)N1CCN(C(=O)C[C@@H]2C[C@@]3(C(=O)OC)CC(C)(C)CC=C3N(Cc3ccccc3)C2=O)CC1	-22%	?	7%	-3	?
NNC(=O)c1sccc1OCc1ccc(F)cc1	2%	?	3%	32	7%
CC(Sc1ccc(S(=O)(=O)N2CCN(C)CC2)cn1)C(=O)Nc1cccc(Cl)c1Cl (stereo not drawn)	-20%	?	-4%	0	?
CCCCOc1ccccc1C1CC(=O)Nc2ccc3ccccc3c21 (stereo not drawn)	.	6.5µM*	.	.	12µM*
CCOc1ccc(C(c2c(O)cc(C)n(CCOC)c2=O)N2CCN(c3ccccc3)CC2)cc1 (stereo not drawn)	.	-9%	.	.	1%
COc1ccc(OC)c(NC(=O)CN2CCCN(Cc3ccccc3Cl)S2(=O)=O)c1	.	23µM*	.	.	?
SMILES	HT1080 IDH1KD tx	TDP1 cell noCPT	HT1080-NT tox	IL1B secr inh	DT40 TDP1 CPT
NC(=O)C1CCN(C(=O)c2ccc(Cl)c(NC(=O)c3cccs3)c2)CC1	6%	0%	6%	-25	6%
Cc1ccccc1OCCCN1C(=O)C(=O)c2cccc(C)c21	?	1.8µM*	?	3	2.6µM*
CCCNC(=O)C1(C)CCN(Cc2ccc(C)c3ccccc23)C1 (stereo not drawn)	-13%	23µM*	-15%	-7	?
COc1ccc(CCNC(=O)CCc2ccc(S(=O)(=O)NC(C)C)cc2)cc1	5%	-19%	-1%	0	-9%
Cc1cc(N2CCCC2=O)cc(C)c1S(=O)(=O)NCCOc1ccc(C(C)(C)C)cc1	?	7.3µM*	?	-54*	7.3µM*
Cc1ccc(/C=C(\C#N)C(=O)Nc2c(C)cccc2C)s1	-9%	21µM*	-1%	-12	?
O=[N+]([O-])c1ccccc1-c1ccc(C(=S)N2CCCC2)o1	-10%	?	1%	1	26µM*
Cc1ccccc1NC(=O)CSCc1cc(=O)n2ccsc2n1	10%	13%	3%	-11	3%
C/C(=N\Nc1ccccn1)c1ccc(C(C)C)cc1	-21%	?	-12%	-8	?
Cn1cc([N+](=O)[O-])c(C(=O)Nc2ccc(C(=O)N3CCCCC3)cc2)n1	23µM*	0%	?	.	-4%
O=C(O)c1cc(N(Cc2ccccc2O)Cc2cc(O)ccc2O)ccc1O	.	21µM*	.	.	?
Cc1ccc(C)c(N2CCN(S(=O)(=O)CC34CCC(CC3=O)C4(C)C)CC2)c1 (stereo not drawn)	-29%	-24%	?	14	?
CCC(/C=C1\Sc2ccc(OC)cc2N1CC)=C\c1sc2ccc(OC)cc2[n+]1CCCS(=O)(=O)[O-]	-7%	1.8µM*	-11%	?	3.3µM*
CSc1nc(N2CCN(Cc3ccc4c(c3)OCO4)CC2)c2ccccc2n1	-12%	?	-5%	28	?
O=C(CNC(=O)C1CCCCC1)NCc1ccco1	21%	-7%	2%	23	10%
C[C@@H]1CCCCO[C@H](CN(C)C(=O)C2CCCCC2)[C@@H](C)CN([C@H](C)CO)C(=O)c2cc(N(C)C)ccc2O1	14%	?	6%	-17	?
COc1cccc(CNC(=O)CCCc2nnc3n(C)c(=O)c4sccc4n23)c1	-1%	-15%	1%	-8	-27%
CCCOc1ccccc1C1NC(=O)NC(C)=C1C(=O)OCCOCC (stereo not drawn)	-2%	-17%	0%	-12	-4%
COCCNS(=O)(=O)c1cccc2cccnc12	-1%	-11%	0%	9	0%
Cc1cc(=O)oc2cc(OCC(=O)N3CCN(C(=O)C4COc5ccccc5O4)CC3)ccc12 (stereo not drawn)	-7%	?	-5%	?	?
Cc1ccc(NC(=O)C2=C(c3ccccc3)S(=O)(=O)CCS2(=O)=O)cc1	7.3µM*	0.58µM*	10µM*	-104*	0.46µM*
CCn1c(-c2cccc(OC)c2)nc2cc(NC(C)=O)cc(C(=O)N(C)CC3COCCO3)c21 (stereo not drawn)	.	-17%	.	.	2%
CCNC(=O)C1CCCN(C(=O)c2ccccc2)CC1 (stereo not drawn)	26%	-13%	?	32	2%
CCOC(=O)C1CCN(C(=O)/C=C/c2ccc3c(c2)OCO3)CC1	2%	-25%	-14%	8	-9%
